In PubChem BioAssay (NCI):
This is part of a sample that, as a whole, favours compounds with a hit. Of some 79,000 tested, about 15% had one in any assay. Active and inactive are the calls of the source. Rule as the data show it: active = growth inhibition above about 70%; inactive = the rest.

Assays:
[1] = NCI Yeast Anticancer Drug Screen. Data for the rad52 strain (AID 147);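 also: 0% = growth of vehicle-treated control cultures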; details: S. cerevisiae rad52 mutant growth inhibition, stronger effect = higher value
Method in brief: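 Growth of repair-deficient yeast cells was compared between compound-treated and vehicle-treated cultures to give percent inhibition.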

[2] = NCI Yeast Anticancer Drug Screen. Data for the wt1 strain (AID 149);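 also: 0% = growth of vehicle-treated wt1 cultures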; details: S. cerevisiae wt1 strain (SPY 50644) growth inhibition, stronger effect = higher value
Method in brief: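 Vehicle-normalised growth inhibition; strain wt1; compound exposure.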

[3] = NCI Yeast Anticancer Drug Screen. Data for the rad50EPP+ strain (AID 151);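 also: 0% = growth of vehicle-treated control cultures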; details: S. cerevisiae rad50 mutant strain, stronger effect = higher value
Method in brief: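 Measured: growth inhibition of rad50EPP+ yeast. Reference: vehicle-treated controls. Screen uses strains with defined genetic alterations in DNA damage repair or cell cycle control.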

[4] = NCI Yeast Anticancer Drug Screen. Data for the mgt1 strain (AID 153); details: S. cerevisiae mgt1 mutant growth inhibition, stronger effect = higher value
Method in brief: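 Compounds were applied to mgt1 mutant yeast, and growth was then compared against vehicle-treated control cultures to give percent inhibition.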

[5] = NCI Yeast Anticancer Drug Screen. Data for the rad50 strain (AID 155);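 also: 0% = growth of vehicle-only cultures of the same strain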; details: S. cerevisiae rad50 strain growth inhibition, stronger effect = higher value
Method in brief: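 A DNA repair-deficient yeast mutant serves as the test organism; compound-induced growth inhibition is calculated against vehicle-treated cells.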

[6] = NCI Yeast Anticancer Drug Screen. Data for the mec2-1 strain (AID 157); details: S. cerevisiae mec2-1 strain, stronger effect = higher value
Method in brief: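 Compounds were applied to mec2-1 yeast cells. Their growth was then compared with that of vehicle-treated cultures to give growth inhibition.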

[7] = NCI Yeast Anticancer Drug Screen. Data for the rad14 strain (AID 159);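 also: 0% = growth of vehicle-treated control cultures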; details: S. cerevisiae rad14 strain growth inhibition, stronger effect = higher value
Method in brief: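 Vehicle-treated cultures served as the baseline for growth inhibition of a DNA repair-mutant yeast strain exposed to each compound.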

[8] = NCI Yeast Anticancer Drug Screen. Data for the sgs1 mgt1 strain (AID 161);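 also: 0% = growth of cultures given vehicle only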; details: S. cerevisiae sgs1 mgt1 strain, stronger effect = higher value
Method in brief: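 Compounds are added to genetically altered yeast, and growth is compared with cultures given vehicle alone to give percent inhibition.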

[9] = NCI Yeast Anticancer Drug Screen. Data for the CLN2oe strain (AID 163);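 also: 0% = growth of vehicle-only control cultures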; details: S. cerevisiae CLN2oe strain, stronger effect = higher value
Method in brief: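 Cells of an engineered yeast line with disturbed cell-cycle regulation are treated with compound. Inhibition of growth is then calculated relative to the vehicle-treated reference.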

[10] = NCI Yeast Anticancer Drug Screen. Data for the cln2 rad14 strain (AID 165);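 also: 0% = growth equal to vehicle treated cultures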; details: S. cerevisiae cln2 rad14 strain, stronger effect = higher value
Method in brief: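 Strain: cln2 rad14 yeast, altered in cell cycle control and DNA damage repair. Read-out: growth inhibition vs vehicle.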

[11] = NCI Yeast Anticancer Drug Screen. Data for the bub3 strain (AID 167); details: S. cerevisiae bub3 mutant strain, stronger effect = higher value
Method in brief: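 Inhibition values come from growth of compound-treated mutant yeast normalised to vehicle-treated controls.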

[12] = NCI Yeast Anticancer Drug Screen. Data for the wt2 strain (AID 169);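 also: 0% = growth of vehicle-treated yeast cultures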; details: S. cerevisiae wt2 strain growth inhibition, stronger effect = higher value
Method in brief: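 Growth of compound-treated yeast is measured and expressed as inhibition relative to vehicle-only controls.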

[13] = NCI Yeast Anticancer Drug Screen. Data for the mlh1 strain (AID 171);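 also: 0% = growth of vehicle-treated control cultures of the same strain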; details: S. cerevisiae mlh1 strain growth inhibition, stronger effect = higher value
Method in brief: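 Test agents were incubated with yeast bearing a defined DNA damage repair or cell cycle control alteration; values are growth inhibition normalised to vehicle-treated cultures.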

[14] = NCI Yeast Anticancer Drug Screen. Data for the sgs1 strain (AID 173);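 also: 0% = growth of vehicle-only control cultures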; details: S. cerevisiae sgs1 mutant, stronger effect = higher value
Method in brief: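 Strain with an altered DNA repair or cell cycle pathway exposed to compound. Growth then measured. Value = inhibition versus vehicle control.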

[15] = NCI Yeast Anticancer Drug Screen. Data for the mlh1 rad18 strain (AID 175); details: S. cerevisiae mlh1 rad18 strain growth inhibition, stronger effect = higher value
Method in brief: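 A repair-deficient yeast strain is exposed to test compound, and growth is scored relative to vehicle-treated controls.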

[16] = NCI Yeast Anticancer Drug Screen. Data for the rad18 strain (AID 177); details: S. cerevisiae rad18 mutant growth inhibition, stronger effect = higher value
Method in brief: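 DNA-repair-defective yeast; compound treatment; growth inhibition scored against vehicle.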

[17] = at 5.0 µM (retest, dose inferred, filed as 0.5)
[18] = at 50.0 µM (retest, dose inferred, filed as 5.0)

Measured: growth inhibition

OCC(CO)C(c1cccc2ccccc12)c1cccc2ccccc12
inactive: [1]; at 1.2 µM 3% | [1]; at 3.7 µM 42% | [2]; at 1.2 µM -5% | [2]; at 3.7 µM 1% | [3]; at 1.2 µM 0% | [3]; at 3.7 µM 3% | [3]; at 11.0 µM 10% | [3]; at 33.0 µM 13% | [3]; at 100.0 µM -2% | [4]; at 1.2 µM -1% | [4]; at 3.7 µM 9% | [5]; at 1.2 µM 4% | [5]; at 3.7 µM 40% | [5]; [17] 19% | [6]; at 1.2 µM -1% | [6]; at 3.7 µM 21% | [6]; [17] 4% | [7]; at 1.2 µM 0% | [7]; at 3.7 µM 20% | [8]; [17] 6% | [9]; at 1.2 µM -2% | [9]; at 3.7 µM 28% | [10]; [17] 2% | [11]; at 1.2 µM -1% | [11]; at 3.7 µM 9% | [11]; [17] -1% | [12]; at 1.2 µM -4% | [12]; at 3.7 µM 3% | [13]; at 1.2 µM 0% | [13]; at 3.7 µM 11% | [14]; at 1.2 µM 1% | [14]; at 3.7 µM 15% | [15]; [17] 7% | [16]; at 1.2 µM 7% | [16]; at 3.7 µM 53%
active: [1]; at 11.0 µM 98% | [1]; at 33.0 µM 98% | [1]; at 100.0 µM 88% | [2]; at 11.0 µM 98% | [2]; at 33.0 µM 99% | [2]; at 100.0 µM 94% | [4]; at 11.0 µM 98% | [4]; at 33.0 µM 99% | [4]; at 100.0 µM 93% | [5]; at 11.0 µM 98% | [5]; at 33.0 µM 98% | [5]; [18] 99% | [5]; at 50.0 µM 99.3% | [5]; at 100.0 µM 88% | [6]; at 11.0 µM 98% | [6]; at 33.0 µM 99% | [6]; [18] 99% | [6]; at 50.0 µM 99.2% | [6]; at 100.0 µM 92% | [7]; at 11.0 µM 99% | [7]; at 33.0 µM 99% | [7]; at 100.0 µM 90% | [8]; [18] 100% | [8]; at 50.0 µM 99.2% | [9]; at 11.0 µM 99% | [9]; at 33.0 µM 99% | [9]; at 100.0 µM 88% | [10]; [18] 97% | [10]; at 50.0 µM 99.2% | [11]; at 11.0 µM 98% | [11]; at 33.0 µM 99% | [11]; [18] 99% | [11]; at 50.0 µM 99.3% | [11]; at 100.0 µM 89% | [12]; at 11.0 µM 98% | [12]; at 33.0 µM 99% | [12]; at 100.0 µM 90% | [13]; at 11.0 µM 99% | [13]; at 33.0 µM 99% | [13]; at 100.0 µM 92% | [14]; at 11.0 µM 98% | [14]; at 33.0 µM 99% | [14]; at 100.0 µM 93% | [15]; [18] 99% | [15]; at 50.0 µM 98.7% | [16]; at 11.0 µM 98% | [16]; at 33.0 µM 99% | [16]; at 100.0 µM 88%

CC1CC(C)(C)CC(OCCN2CCCCC2)(c2ccccc2)C1 (stereo unspecified)
active: [1]; at 100.0 µM 84% | [4]; at 100.0 µM 83% | [5]; [18] 89% | [5]; at 50.0 µM 87.8% | [5]; at 100.0 µM 82% | [7]; at 100.0 µM 99% | [8]; [18] 79% | [8]; at 50.0 µM 83.5% | [9]; at 100.0 µM 87% | [11]; [18] 74% | [11]; at 50.0 µM 78.8% | [11]; at 100.0 µM 75% | [12]; at 100.0 µM 80% | [13]; at 100.0 µM 87% | [14]; at 100.0 µM 95% | [15]; [18] 79% | [15]; at 50.0 µM 84.8% | [16]; at 100.0 µM 91%
inactive: [1]; at 1.2 µM -1% | [1]; at 3.7 µM 8% | [1]; at 11.0 µM 15% | [1]; at 33.0 µM 25% | [2]; at 1.2 µM 2% | [2]; at 3.7 µM 5% | [2]; at 11.0 µM 12% | [2]; at 33.0 µM 14% | [2]; at 100.0 µM 32% | [3]; at 1.2 µM -5% | [3]; at 3.7 µM 1% | [3]; at 11.0 µM -3% | [3]; at 33.0 µM -3% | [3]; at 100.0 µM -2% | [4]; at 1.2 µM 0% | [4]; at 3.7 µM 2% | [4]; at 11.0 µM 10% | [4]; at 33.0 µM 32% | [5]; at 1.2 µM 3% | [5]; at 3.7 µM 8% | [5]; [17] 28% | [5]; at 11.0 µM 19% | [5]; at 33.0 µM 25% | [6]; at 1.2 µM 0% | [6]; at 3.7 µM 3% | [6]; [17] 4% | [6]; at 11.0 µM 10% | [6]; at 33.0 µM 11% | [6]; [18] 10% | [6]; at 50.0 µM 36.3% | [6]; at 100.0 µM 54% | [7]; at 1.2 µM 7% | [7]; at 3.7 µM 21% | [7]; at 11.0 µM 37% | [7]; at 33.0 µM 62% | [8]; [17] 4% | [9]; at 1.2 µM 2% | [9]; at 3.7 µM 7% | [9]; at 11.0 µM 20% | [9]; at 33.0 µM 50% | [10]; [17] -1% | [10]; [18] 26% | [10]; at 50.0 µM 52.2% | [11]; at 1.2 µM -3% | [11]; at 3.7 µM 4% | [11]; [17] -16% | [11]; at 11.0 µM 17% | [11]; at 33.0 µM 52% | [12]; at 1.2 µM 0% | [12]; at 3.7 µM 5% | [12]; at 11.0 µM 21% | [12]; at 33.0 µM 32% | [13]; at 1.2 µM 1% | [13]; at 3.7 µM 5% | [13]; at 11.0 µM 17% | [13]; at 33.0 µM 15% | [14]; at 1.2 µM 3% | [14]; at 3.7 µM 12% | [14]; at 11.0 µM 40% | [14]; at 33.0 µM 63% | [15]; [17] 7% | [16]; at 1.2 µM -3% | [16]; at 3.7 µM 11% | [16]; at 11.0 µM 30% | [16]; at 33.0 µM 55%
